Screening data as filed in PubChem.
Rows were chosen to be rich in hits. Some 7.6% of all compounds tested hit in one or more screens of this group.
Cy5 interf NS3h: Cy5 fluorescence interference, HCV helicase counter-screen; Cy5-dT15 DNA with NS3h; actives lie on both sides; signal over control mean, under 1 quenches; fluorescence interference ratio at 100 µM; hit rate 6% among 16,000; AID 720488;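 active means compound fluorescence over control fluorescence at most 0.8, a quencher, or at least a set upper limit, an enhancer; inactive means ratio between 0.8 and the set upper limit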
HCV NS3h FP: blocks HCV NS3 helicase binding to DNA. NS3h Cy5-dT15 DNA binding, fluorescence polarization. inhibition, % at 100 µM. hit rate 1.6% among 16,000;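 active means inhibition above the average over every tested compound plus 3 SD, cut at about 40% in these data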
NS3h confirm: hepatitis C NS3 helicase inhibition, confirmation; shares compounds with HCV NS3h FP; NS3h binding to Cy5-dT15 DNA, fluorescence polarization; inhibition, % at 100 µM; hit rate 20% among 240; AID 720485;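 active means percent inhibition of 50% or more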
SSB FP counter: disrupts E. coli SSB binding to DNA in counter-screen; shares compounds with HCV NS3h FP; AID 720486; E. coli SSB binding Cy5-dT15, fluorescence polarization; inhibition, % at 100 µM; hit rate 40% among 240;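 active means inhibition of at least 50%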;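 further: displacers lower Cy5 polarization so higher inhibition means more SSB displaced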
Target sequence (P0AGE0 whole entry, looked up): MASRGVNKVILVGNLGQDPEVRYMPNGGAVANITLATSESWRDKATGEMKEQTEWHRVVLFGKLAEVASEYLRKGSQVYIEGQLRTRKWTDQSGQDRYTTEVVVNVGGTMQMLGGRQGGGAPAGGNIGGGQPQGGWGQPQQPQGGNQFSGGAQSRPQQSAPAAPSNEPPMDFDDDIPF
Cy5 SSB fluor CB: counter-screen for HCV NS3 helicase inhibitors: fluorescence interference; shares compounds with HCV NS3h FP; Cy5-dT15/E. coli SSB fluorescence interference; actives lie on both sides; fluorescence interference ratio at 100 µM; hit rate 8% among 240;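 active means fluorescence interference ratio at or above 1.2, signal boosting, or at or below 0.8, signal quenching; inactive means ratio between 0.8 and 1.2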
Cy5 interf conf: Cy5 fluorescence interference, confirmation counter-screen | fluorescence interference ratio at 100 µM, hits read low | hit rate 44% among 240 | shares compounds with HCV NS3h FP | Cy5-dT15 DNA/NS3h fluorescence interference counterscreen;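 active means fluorescence interference ratio at or below 0.8 quencher or at or above a set limitenhancer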
Each line names hits and unclear results; the compound was inactive in the other large screens (follow-up assays come after a bar, where shown).

O=C1NC(=O)C(=Cc2cccc(OCc3ccc(Cl)cc3Cl)c2)C(=O)N1	none | NS3h confirm inactive | SSB FP counter inactive | Cy5 SSB fluor CB inactive | Cy5 interf conf 0.738
O=c1[nH]c(=S)n(-c2ccccc2F)c(O)c1C=C1C=CC=N1	Cy5 interf NS3h 0.57, HCV NS3h FP 114 | NS3h confirm inactive | SSB FP counter 128 | Cy5 SSB fluor CB 0.74 | Cy5 interf conf 0.6
COc1ccc(NC(=O)N2CCN(c3ccc(F)cc3)CC2)cc1	none
COc1cc(/C=C2\C(=O)NN(c3ccccc3)C2=O)ccc1OCCOc1ccc(C)cc1	none
O=C(NCc1ccco1)C(=O)Nc1ccc([N+](=O)[O-])cc1	none
O=C(O)CCN1C(=O)/C(=C/c2cn(-c3ccccc3)nc2-c2ccc(Br)cc2)SC1=S	HCV NS3h FP 146 | NS3h confirm inactive | SSB FP counter inactive | Cy5 SSB fluor CB inactive | Cy5 interf conf inactive
CCN1C(=O)/C(=C\c2ccc(F)cc2)C(C(=O)OC)=C1C	none
N=C1S/C(=C\c2ccc(-c3cccc(C(=O)O)c3)o2)C(=O)N1c1ccc2c(c1)OCO2	HCV NS3h FP 71 | NS3h confirm inactive | SSB FP counter 107 | Cy5 SSB fluor CB inactive | Cy5 interf conf inactive
O=C(Nc1ccc(F)c([N+](=O)[O-])c1)c1ccc2ccccc2c1	Cy5 interf NS3h 0.73 | NS3h confirm inactive | SSB FP counter 50 | Cy5 SSB fluor CB 0.7 | Cy5 interf conf 0.78
Cc1ccc(/C=C2N=C(/C=C/c3ccccc3)OC/2=O)s1	none
CCOc1cc(/C=C2\C(=O)N(c3ccc(S(N)(=O)=O)cc3)N=C2C)ccc1O	none
Cc1ccc(-c2noc(COc3ccc4ccccc4c3)n2)cc1	none
O=C1CSC(=Nc2ccc(O)cc2)N1	none
O=C(CC1S/C(=N/N=C\c2ccccc2)NC1=O)Nc1ccc(C(=O)O)cc1 (stereo not given)	HCV NS3h FP 128 | NS3h confirm 53 | SSB FP counter 101 | Cy5 SSB fluor CB inactive | Cy5 interf conf 0.78
CCCCOc1ccc(S(=O)(=O)n2cnc3ccccc32)cc1	none
CCc1c(C#N)c(N)nc(SCC(=O)c2cc3ccccc3oc2=O)c1C#N	none | NS3h confirm inactive | SSB FP counter inactive | Cy5 SSB fluor CB inactive | Cy5 interf conf 0.76
CC(/C=C1\SC(=S)N(C(C(=O)O)c2ccccc2)C1=O)=C\c1ccccc1 (stereo not given)	none | NS3h confirm inactive | SSB FP counter inactive | Cy5 SSB fluor CB inactive | Cy5 interf conf 0.686
Cc1ccc(OCCOc2ccc(Cl)cc2/C=C2/SC(=S)N(C)C2=O)cc1	HCV NS3h FP 45.8 | NS3h confirm inactive | SSB FP counter inactive | Cy5 SSB fluor CB inactive | Cy5 interf conf 0.8
O=C1C2C3C=CC(C3)C2C(=O)N1c1ccc([N+](=O)[O-])cc1Br (stereo not given)	none
Cc1ccc(OCCOc2ccc(Br)cc2/C=C2/SC(=S)N(C)C2=O)cc1	none
CNC(=O)C(=O)Nc1ccc(OC)cc1OC	none
CC(=O)Nc1cccc(C(=O)/C=C/c2ccc(/C=C/C(=O)c3cccc(NC(C)=O)c3)cc2)c1	none
O=C1C(Cl)=CC(=NS(=O)(=O)c2ccc(Cl)cc2)C(Cl)=C1Cl	HCV NS3h FP 85 | NS3h confirm 55 | SSB FP counter 81 | Cy5 SSB fluor CB 0.77 | Cy5 interf conf inactive
COCCCNC(=O)CN(c1ccc(Cl)c(C(F)(F)F)c1)S(=O)(=O)c1ccccc1	none
O=C(O)CN1C(=O)c2cccc3c(Br)ccc1c23	none
CCOC(=O)C1=C(C)NC(C)=C(C(=O)OC)C1c1ccco1 (stereo not given)	none
O=C1NC(=S)N(c2cccc(Br)c2)C(=O)/C1=C/c1ccc(O)c(Cl)c1	none
CC(=O)c1cccc(NC(=O)c2ccc(C(=O)Nc3cccc(C(C)=O)c3)cc2)c1	none
O=C(Nc1cccc(Oc2ccc(C(=O)O)c(C(=O)O)c2)c1)c1ccc(-c2ccccc2)cc1	HCV NS3h FP 52 | NS3h confirm inactive | SSB FP counter inactive | Cy5 SSB fluor CB inactive | Cy5 interf conf 0.74
O=C1C=CC(=O)N1c1cccc([N+](=O)[O-])c1	HCV NS3h FP 62.9 | NS3h confirm 65.8 | SSB FP counter inactive | Cy5 SSB fluor CB inactive | Cy5 interf conf inactive
COc1ccc2nc(NC(=O)CN3C(=O)c4ccccc4C3=O)sc2c1	none
O=C(/C=C/c1ccc(-c2ccc(Cl)cc2Cl)o1)c1ccc(F)cc1	none
O=C(COc1ccccc1)Nc1ccncc1	none
COc1ccc(N2C(=O)CC(Cc3ccccc3OC)C2=O)cc1 (stereo not given)	none
CCOc1c(/C=C2\C(=O)NN(c3ccccc3)C2=O)cccc1OC	none
COc1cc(C=C2C(=O)NC(=O)NC2=O)cc(Br)c1OCc1ccc([N+](=O)[O-])cc1	Cy5 interf NS3h 0.73, HCV NS3h FP 73 | NS3h confirm inactive | SSB FP counter inactive | Cy5 SSB fluor CB inactive | Cy5 interf conf 0.58
Cc1ccc(S(=O)(=O)NCCNc2ccc(Cl)cc2[N+](=O)[O-])cc1	none
O=C(CCCC(=O)OCC(F)(F)C(F)F)Nc1ccc(F)cc1F	none
Cc1cccc(OCC(=O)Nc2ccc3c(c2)OCO3)c1C	none
CCOC(=O)C1=C(C)N=c2s/c(=C/c3ccccn3)c(=O)n2C1c1ccccc1Cl (stereo not given)	none
CC(=O)Nc1ccc(-c2nc3ccc(-c4ccc5nc(-c6ccc(NC(C)=O)cc6)oc(=O)c5c4)cc3c(=O)o2)cc1	HCV NS3h FP 56 | NS3h confirm inactive | SSB FP counter inactive | Cy5 SSB fluor CB inactive | Cy5 interf conf inactive
CC1=C(C#N)c2nc(N)c(C#N)c(C)c2/C1=C/c1ccc(-c2cccc(C(=O)O)c2)o1	HCV NS3h FP 121.0 | NS3h confirm 71.1 | SSB FP counter 152.2 | Cy5 SSB fluor CB inactive | Cy5 interf conf inactive
Cc1ccc(S(=O)(=O)N2CCN(Cc3ccccc3)CC2)cc1[N+](=O)[O-]	none
O=C1C=CC(=O)N1c1ccc([N+](=O)[O-])cc1Br	HCV NS3h FP 88.3 | NS3h confirm 61.6 | SSB FP counter inactive | Cy5 SSB fluor CB inactive | Cy5 interf conf 0.758
N/C(=N\OCC(=O)Nc1ccc(F)cc1)c1nonc1N	none
NC1=NN(c2ccc(N)cc2)CC1	Cy5 interf NS3h 0.076, HCV NS3h FP active | NS3h confirm 90 | SSB FP counter 100 | Cy5 SSB fluor CB 0 | Cy5 interf conf 0.072
CCCCc1cccc(C(=O)CSc2nc(C)c(C)c(C)c2C#N)c1	none
CCc1ccccc1NC(=O)c1cc2n(n1)C(C(F)(F)F)CC(c1ccccc1)N2 (stereo not given)	none
CCOc1ccc(NC(=S)NC(NC(=O)C(c2ccccc2)c2ccccc2)C(Cl)(Cl)Cl)cc1 (stereo not given)	none
COc1ccc(S(=O)(=O)N2CCN(C(=O)c3cccc(F)c3)CC2)cc1	none
Cc1ccc(C(=O)N/C(=C\c2cccc(Oc3ccccc3)c2)C(=O)NCc2ccncc2)cc1	none
COc1ccc(CNC(=O)c2c(-c3c(Cl)cccc3Cl)noc2C)cc1	none
O=C1NC(=O)N(c2ccc(Cl)cc2)C(=O)/C1=C/c1cc(I)c(O)c([N+](=O)[O-])c1	HCV NS3h FP 77.5 | NS3h confirm inactive | SSB FP counter 91.5 | Cy5 SSB fluor CB inactive | Cy5 interf conf inactive
